According to PubChem BioAssay AID1220 (Sanford-Burnham Center for Chemical Genomics, 2008):
The whole screen tested about 190,000 compounds, of which about 1,300 (0.68%) were called active. No stated cut-off is given here; in the data, active means inhibition above about 50%; inactive means the rest. The sample as a whole holds a higher share of actives than the screen did.

Target: Mannose-6-phosphate isomerase (Homo sapiens) (UniProt P34949)
Assay: MPI inhibition at elevated mannose 6-phosphate – biochemical, fluorescence intensity, high mannose 6-phosphate, primary screen (AID 1220)
Details: recombinant PMI enzyme, coupled fluorescence intensity; at 20 µM; hits give high values

Mannose-6-phosphate isomerase (Homo sapiens), sequence (P34949 whole entry, looked up): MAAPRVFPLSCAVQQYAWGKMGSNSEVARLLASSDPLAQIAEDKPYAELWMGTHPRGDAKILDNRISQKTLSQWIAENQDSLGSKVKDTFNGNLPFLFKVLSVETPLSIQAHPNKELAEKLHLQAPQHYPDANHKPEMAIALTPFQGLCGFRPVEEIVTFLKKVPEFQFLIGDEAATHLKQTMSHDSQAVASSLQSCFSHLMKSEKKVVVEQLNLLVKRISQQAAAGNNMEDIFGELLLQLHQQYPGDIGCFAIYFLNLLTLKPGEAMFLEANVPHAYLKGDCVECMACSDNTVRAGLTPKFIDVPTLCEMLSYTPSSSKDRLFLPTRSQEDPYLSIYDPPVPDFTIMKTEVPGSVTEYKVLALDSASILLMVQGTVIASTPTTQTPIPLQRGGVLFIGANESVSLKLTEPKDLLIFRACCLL

**Q.** For `C/C(=N\NC(=O)Cn1c(-c2ccccn2)nc2ccccc21)c1cccc(O)c1`, which inhibition is on record?
**A.** -16.2% (inactive)

**Q.** How did the inhibition turn out when `COc1cccc(C(=O)Oc2c(CN3CCOCC3)cc(Cl)c3cccnc23)c1` was run?
**A.** 24% (inactive)

**Q.** With `Cc1ccnc(Nc2nc(-c3c(C)nc4sccn34)cs2)c1` as the molecule, how does the inhibition read?
**A.** 19.1% (inactive)

**Q.** How did the inhibition turn out when `CCOCCCNS(=O)(=O)c1ccc(NC(=O)C2CC(=O)N(c3ccc(C)cc3)C2)cc1` (centres undefined) was run?
**A.** 6% (inactive)

**Q.** Which inhibition does the source give for `O=C(CNS(=O)(=O)c1ccccc1F)Nc1ccc(N2CCOCC2)cc1` here?
**A.** 1% (inactive)

**Q.** `O=C(O)CCC(=O)Nc1ccc(C(=O)OCC(=O)c2ccc(Cl)cc2Cl)cc1` was tested. Which inhibition did it give?
**A.** 6.3% (inactive)

**Q.** `O=S(=O)(NCc1ccccc1)c1cccc(S(=O)(=O)N2CCOCC2)c1` was tested. Which inhibition did it give?
**A.** 4.1% (inactive)

**Q.** For `CCSc1nnc(NC(=O)C2CC(=O)N(Cc3ccc(C)cc3)C2)s1` (centres undefined), which inhibition is on record?
**A.** -13.3% (inactive)

**Q.** How did the inhibition turn out when `COCCNC(=O)CN(C(=O)Cn1nnc2ccccc21)c1ccc(F)c(Cl)c1` was run?
**A.** -5.3% (inactive)

**Q.** How did the inhibition turn out when `O=S(=O)(Nc1nc2ccccc2nc1Cl)c1ccc2ccccc2c1` was run?
**A.** 60.1% (active)

**Q.** Which inhibition does the source give for `CCOC(=O)Cc1csc(NC(=O)NC2(C(F)(F)F)Oc3cc(Cl)c(Cl)cc3O2)n1` here?
**A.** 54.7% (active)

**Q.** Which inhibition does the source give for `Cc1noc(C)c1C(=O)Nc1sc2c(c1C(N)=O)CCC2` here?
**A.** 0.1% (inactive)

**Q.** For `Cc1nc(SCC2(C)CC2(Cl)Cl)n[nH]1` (centres undefined), which inhibition is on record?
**A.** -3.1% (inactive)

**Q.** Which inhibition does the source give for `COc1ccc(CCNc2ccc(S(=O)(=O)N3CCCC3)cc2[N+](=O)[O-])cc1` here?
**A.** -0.1% (inactive)

**Q.** `CC(=O)Nc1ccccc1OCC(=O)c1cc(C)n(Cc2cccs2)c1C` was tested. Which inhibition did it give?
**A.** 17.5% (inactive)

**Q.** How did the inhibition turn out when `Cc1cccc(NC2=C/C(=N/S(=O)(=O)c3cccs3)c3ccccc3C2=O)c1` was run?
**A.** 56.8% (active)

**Q.** With `C/C(CC(=O)Nc1cccc(Cl)c1Cl)=N\NC(=O)c1ccccc1N` as the molecule, how does the inhibition read?
**A.** 3.3% (inactive)

**Q.** With `CC1=CC(C)(C)Nc2ccc(OC(=O)CN3C(=O)CCC3=O)cc21` as the molecule, how does the inhibition read?
**A.** 12.7% (inactive)

**Q.** `CC1CCN(CCOCCOc2ccc(Cl)cc2Br)CC1` was tested. Which inhibition did it give?
**A.** -7.9% (inactive)

**Q.** Which inhibition does the source give for `Cc1ccc(C(=O)N/C(=C\c2cccs2)c2nc3ccccc3[nH]2)cc1` here?
**A.** 57.5% (active)

**Q.** With `CCCCN1C(=O)/C(=C/C=C2\Oc3ccccc3N2CC)SC1=S` as the molecule, how does the inhibition read?
**A.** 19.9% (inactive)

**Q.** How did the inhibition turn out when `Cc1ccc(C(=O)NNC(=O)c2cccc(S(=O)(=O)N3CCN(c4ccccc4)CC3)c2)cc1` was run?
**A.** 5.6% (inactive)

**Q.** `NCC(O)(c1ccc(Cl)cc1)c1ccc(Cl)cc1` was tested. Which inhibition did it give?
**A.** 10.4% (inactive)

**Q.** With `CCOC(=O)N1CCN(S(=O)(=O)c2ccc(C(=O)Nc3ccc4c(c3)C(=O)NC4=O)cc2)CC1` as the molecule, how does the inhibition read?
**A.** 14.7% (inactive)

**Q.** Which inhibition does the source give for `COc1ccc(CNC(=O)CN(c2ccccc2)S(=O)(=O)c2ccccc2[N+](=O)[O-])cc1` here?
**A.** -11.2% (inactive)

**Q.** For `CN1c2cccc3cccc(c23)N(C)C1c1cccs1`, which inhibition is on record?
**A.** 58.6% (active)

**Q.** How did the inhibition turn out when `Cc1cccc(C)c1NC(=O)CSc1nnc(-c2cccnc2)o1` was run?
**A.** 5.5% (inactive)

**Q.** `COc1ccc(NC(=O)c2ccco2)cc1N` was tested. Which inhibition did it give?
**A.** 58.3% (active)

**Q.** Which inhibition does the source give for `CN1CCN(C2=CC3=CC(=C(C#N)C#N)CCC3CC2)CC1` (centres undefined) here?
**A.** 61.8% (active)

**Q.** Which inhibition does the source give for `c1ccc(COc2cccc(CNCc3ccccn3)c2)cc1` here?
**A.** -10.4% (inactive)

**Q.** How did the inhibition turn out when `O=C(NCc1ccco1)C(C(=O)c1ccccc1)n1ccccc1=O` (centres undefined) was run?
**A.** 1% (inactive)

**Q.** `COc1cc2c(cc1NC(=O)CSc1cccc[n+]1[O-])oc1ccccc12` was tested. Which inhibition did it give?
**A.** -6.2% (inactive)

**Q.** For `Nc1cc2c(cc1[N+](=O)[O-])OCO2`, which inhibition is on record?
**A.** 52.9% (active)

**Q.** With `O=C(Nc1nccs1)c1ccc(CSc2nnnn2-c2ccccc2)cc1` as the molecule, how does the inhibition read?
**A.** -6.7% (inactive)

**Q.** `CC(C)(C)n1nnnc1SCC(=O)Nc1nn(-c2ccccc2)nc1C(N)=O` was tested. Which inhibition did it give?
**A.** 0.7% (inactive)

**Q.** `COCCn1nnnc1C(C(C)C)N1CCSCC1` (centres undefined) was tested. Which inhibition did it give?
**A.** -8% (inactive)

**Q.** For `O=C1CN(C(=O)COC(=O)c2cccc(OCc3ccccc3)c2)c2ccccc2N1`, which inhibition is on record?
**A.** 20.2% (inactive)

**Q.** How did the inhibition turn out when `CCOCCCN1CN(Cc2ccccc2)CNC1=S` was run?
**A.** -6.2% (inactive)

**Q.** `CCOc1cc(/C=N/NC(=O)COc2ccc(Cl)cc2)ccc1OS(=O)(=O)c1ccccc1` was tested. Which inhibition did it give?
**A.** -94.4% (inactive)

**Q.** `CC1OC(OCC2OC(Oc3c(-c4ccc(O)cc4)oc4cc(O)cc(O)c4c3=O)C(O)C(O)C2O)C(O)C(O)C1O` (centres undefined) was tested. Which inhibition did it give?
**A.** 16.6% (inactive)

**Q.** With `Cc1ccc(/C=C/C(=O)OCC(=O)N2CC(=O)Nc3ccccc32)o1` as the molecule, how does the inhibition read?
**A.** 55.2% (active)

**Q.** With `NS(=O)(=O)c1ccc(C(=O)O)cc1` as the molecule, how does the inhibition read?
**A.** -8% (inactive)

**Q.** With `CCOC(=O)C1CCN(C(=O)c2c(C)oc3c2C(=O)c2ccccc2C3=O)CC1` as the molecule, how does the inhibition read?
**A.** 55.2% (active)

**Q.** For `COc1cc(NC(=S)Nc2ncccc2C)cc(OC)c1OC`, which inhibition is on record?
**A.** 31% (inactive)

**Q.** Which inhibition does the source give for `CCOc1cc(N2CCOCC2)c(OCC)cc1NC(=O)CN1CCCC(C)C1` (centres undefined) here?
**A.** 30.5% (inactive)

**Q.** With `COc1cccc(CN(c2ccc3c(c2)CCC3)S(=O)(=O)c2ccc(-n3cnnn3)c(OC)c2)c1` as the molecule, how does the inhibition read?
**A.** -3.4% (inactive)

**Q.** With `COc1cnc(-c2ccccn2)nc1Sc1cccc(Cl)c1` as the molecule, how does the inhibition read?
**A.** 2.4% (inactive)

**Q.** With `CCOC(=O)c1c(-c2ccsc2)csc1N` as the molecule, how does the inhibition read?
**A.** 59.8% (active)

**Q.** With `CC(CC(=O)O)Nc1ccccc1O` (centres undefined) as the molecule, how does the inhibition read?
**A.** 49.3% (inactive)

**Q.** With `CCCCn1c(N)c(S(=O)(=O)c2ccc(C)cc2)c2nc3ccccc3nc21` as the molecule, how does the inhibition read?
**A.** 20.2% (inactive)

**Q.** How did the inhibition turn out when `Oc1c(Br)cc(Br)cc1C=Nc1ccc2c(c1)OCO2` was run?
**A.** 48.6% (inactive)

**Q.** How did the inhibition turn out when `COc1cc(CNc2ccc(O)cc2)cc(Br)c1OCc1ccccc1` was run?
**A.** 49.4% (inactive)

**Q.** For `CCN(CC)c1ccc(O)c(C=Nc2ccc(C)c(C)c2)c1`, which inhibition is on record?
**A.** 57% (active)

**Q.** With `COc1ccc([N+](=O)[O-])cc1NC(=O)Nc1cccc(Cl)c1` as the molecule, how does the inhibition read?
**A.** -1.5% (inactive)

**Q.** Which inhibition does the source give for `COc1ccc(N(CC(=O)NCc2ccco2)S(=O)(=O)c2ccc(C)cc2)cc1` here?
**A.** 14.7% (inactive)

**Q.** Which inhibition does the source give for `CC(C)N(C(=O)Cn1cc(SCC(N)=O)c2ccccc21)C(C)C` here?
**A.** -4.4% (inactive)

**Q.** With `O=C(O)c1cc(-c2ccc(/C=C3/SC(=S)N(Cc4ccccc4)C3=O)o2)ccc1Cl` as the molecule, how does the inhibition read?
**A.** -34.8% (inactive)

**Q.** Which inhibition does the source give for `CCn1cc(C(=O)N2CCc3ccccc32)c(=O)c2cc(S(=O)(=O)N3CCCCCC3)ccc21` here?
**A.** 5.7% (inactive)

**Q.** For `COCCNC(=O)CN1CCN(Cc2cccc(Cl)c2)C1=O`, which inhibition is on record?
**A.** 10.3% (inactive)

**Q.** `Oc1ccc(Cl)cc1C=Nc1ccc(Br)cc1` was tested. Which inhibition did it give?
**A.** 8.3% (inactive)

**Q.** How did the inhibition turn out when `Clc1cccc(-c2ccc(/C=N/n3cnnc3)o2)c1Cl` was run?
**A.** 1.1% (inactive)

**Q.** How did the inhibition turn out when `Cc1ccc(Nc2ncnc3sc(C)c(C)c23)cc1` was run?
**A.** 12.1% (inactive)

**Q.** How did the inhibition turn out when `COc1ccc(C2C3=C(Nc4ncnn42)c2ccccc2CCC3)cc1` (centres undefined) was run?
**A.** 3.7% (inactive)

**Q.** With `COc1ccc2[nH]c(=O)c(CN(C(=O)C3CCCO3)c3ccc(C)cc3)cc2c1` (centres undefined) as the molecule, how does the inhibition read?
**A.** 50% (active)

**Q.** `O=C(OCc1c(F)cccc1Cl)c1cnccn1` was tested. Which inhibition did it give?
**A.** 11.3% (inactive)

**Q.** How did the inhibition turn out when `CCC(C)NCCOCCOc1ccc(C)cc1Br` (centres undefined) was run?
**A.** 0.7% (inactive)

**Q.** `CCOC(=O)c1c(C)oc2c1c(C(c1cccnc1)N1CCN(C)CC1)c(O)c1ccccc12` (centres undefined) was tested. Which inhibition did it give?
**A.** 28.8% (inactive)

**Q.** How did the inhibition turn out when `Cc1cccc(NS(=O)(=O)c2cc(C(=O)N3CCOCC3)ccc2Cl)c1` was run?
**A.** 6.8% (inactive)

**Q.** Which inhibition does the source give for `Nc1cc(Cl)ccc1Oc1ccc(Cl)cc1` here?
**A.** -1.6% (inactive)
